# Compounds with a hit are over-represented: about 2.5% of the library has one in this group of screens.
# PKA-R1A activ = activators of PKA-R1A holoenzyme, primary screen, biochemical, fluorescence polarization, Cy5-IP20, bovine R1A, mouse PKAc | hit rate 0.083% among 340,000 | activation, % at 11.4 µM | PKA-R1A dissociation; scaled: DMSO 0%, 113 µM cGMP 100% | AID 504707, 2011 | cAMP-dependent protein kinase type I-alpha regulatory subunit (Bos taurus) + …;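 active = percent activation above the mean of all tested compounds plus 3 SD, cut at about 19% in these data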;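 note: higher means more PKAc released from R1A so a rise in polarization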
# CHT allo act = CHT positive allosteric modulators, primary screen, cell-based, membrane potential dye, choline EC20. High affinity choline transporter 1 (Homo sapiens), Q9GZV3. CHT-expressing cells; stronger effect = higher value; LV-AA mutant CHT in HEK293 cells. B-score at 10 µM. hit rate 0.49% among 310,000. AID 488977, 2010;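 active = initial fluorescence not abnormally high and integrated response B-score, plate-corrected, over 3 SD above library mean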
# TMEM16A act = TMEM16A chloride channel activators or potentiators, primary screen, cell-based, HTS. HEK293 TMEM16A/YFP-H148Q/I152L, iodide quench fluorescence; stronger effect = lower value. B-score at 10 µM. AID 623877, 2012. hit rate 0.3% among 340,000. Anoctamin-1 (Mus musculus), Q8BHY3;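 active = fluorescence-ratio B-score plate-corrected deviation score at least 3 library SD below zero, with starting fluorescence score within 5 deviations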;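 note: channel opened by trigger with iodide after compound preincubation; score built on the fluorescence ratio of max minus min over baseline; more negative score means more quench and so TMEM16A activation or potentiation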
# Target sequence (Q8BHY3 whole entry, looked up): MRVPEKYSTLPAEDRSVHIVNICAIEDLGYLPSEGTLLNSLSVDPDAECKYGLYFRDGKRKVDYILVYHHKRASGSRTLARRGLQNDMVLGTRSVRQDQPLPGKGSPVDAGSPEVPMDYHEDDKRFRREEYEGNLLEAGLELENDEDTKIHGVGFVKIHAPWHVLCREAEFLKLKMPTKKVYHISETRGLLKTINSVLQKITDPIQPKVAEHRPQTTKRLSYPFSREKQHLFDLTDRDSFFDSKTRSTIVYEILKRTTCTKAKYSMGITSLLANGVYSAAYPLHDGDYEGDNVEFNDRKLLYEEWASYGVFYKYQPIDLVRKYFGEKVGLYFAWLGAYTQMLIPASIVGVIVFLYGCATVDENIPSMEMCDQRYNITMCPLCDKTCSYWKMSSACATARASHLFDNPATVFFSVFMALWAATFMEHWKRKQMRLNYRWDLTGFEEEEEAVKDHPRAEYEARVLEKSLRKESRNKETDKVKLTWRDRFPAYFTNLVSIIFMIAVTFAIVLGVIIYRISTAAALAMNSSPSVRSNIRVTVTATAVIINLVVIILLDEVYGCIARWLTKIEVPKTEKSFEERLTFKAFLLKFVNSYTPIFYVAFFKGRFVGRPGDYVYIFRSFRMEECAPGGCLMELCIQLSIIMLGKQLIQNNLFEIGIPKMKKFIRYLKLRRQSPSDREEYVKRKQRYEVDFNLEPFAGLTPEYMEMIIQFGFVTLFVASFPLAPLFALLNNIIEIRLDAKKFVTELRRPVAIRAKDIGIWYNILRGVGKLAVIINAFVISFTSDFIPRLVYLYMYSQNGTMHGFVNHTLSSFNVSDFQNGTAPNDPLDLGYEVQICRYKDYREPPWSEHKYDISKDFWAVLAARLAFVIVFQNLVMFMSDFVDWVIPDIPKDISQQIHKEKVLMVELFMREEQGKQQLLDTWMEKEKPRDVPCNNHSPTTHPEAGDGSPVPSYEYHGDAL
# CHT block = inhibitors of human choline transporter CHT | CHT-expressing cells, membrane potential dye, choline response; stronger effect = lower value | High affinity choline transporter 1 (Homo sapiens), Q9GZV3 | B-score at 10 µM | AID 488975, 2010 | hit rate 0.86% among 310,000;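 active = B-score over 3 SD under the library average, and starting fluorescence ratio not unusually high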;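 note: choline stimulus applied at its EC90 after an EC20 pre-addition; B-score computed on integrated fluorescence ratio after choline addition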
# ANO1 block = TMEM16A chloride channel inhibitors, primary screen, cell-based, HTS; HEK293 TMEM16A/YFP iodide influx fluorescence, ionomycin; normalized B-score (activity score, 25-100; higher = stronger inhibition) at 10 µM; hit rate 1.2% among 310,000; AID 588511, 2011;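 active = ratio plate-corrected score three or more library SD toward inhibition, starting fluorescence score within five deviations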;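 note: score derived from kinetic fluorescence span divided by baseline fluorescence per well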
# PKA-R2B activ = activators of PKA-R2B holoenzyme, primary screen, biochemical, fluorescence polarization, Cy5-IP20, human | cAMP-dependent protein kinase catalytic subunit beta (Homo sapiens) + cAMP-dependent … | PKA-R2B holoenzyme dissociation; R2B truncated from residue 108, S112A mutant; 0% DMSO only, 100% 113 µM cGMP | activation, % at 11.4 µM | hit rate 0.079% among 340,000 | AID 504700, 2011;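 active = activation above a cutoff set at the mean over all compounds plus 3 SD, cut at about 18% in these data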;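 note: higher means more holoenzyme dissociation and a rise in polarization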
# TMEM16A reconf = TMEM16A chloride channel inhibitors, confirmation, cell-based, re-confirmation; HEK293 TMEM16A/YFP-H148Q, iodide quench fluorescence; ionomycin added to raise cell calcium; AID 652189, 2013; hit rate 39% among 2,300; inhibition, % at 10 µM; shares compounds with ANO1 block;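 active = mean duplicate percent inhibition, scaled so buffer wells are 0 and the reference blocker 100, over three buffer SD above buffer mean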
# TMEM16A Ca cntr = calcium mobilization in TMEM16A/YFP HEK293 cells, confirmation, counter-screen for TMEM16A inhibitor project | shares compounds with ANO1 block | Fluo4 calcium mobilization | calcium response (% of ionomycin), % at 10 µM | hit rate 2% among 2,300;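 active = duplicate-averaged calcium signal over 20% of the ionomycin maximum, relative to buffer baseline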;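 note: each well's signal is peak minus trough fluorescence divided by its pre-addition baseline; 0% = buffer wells and 100% = ionomycin wells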
# YFP-HEK293 quench = iodide YFP quench changes in parental YFP-HEK293, counter-screen for TMEM16A inhibitor project, cell-based; shares compounds with ANO1 block; ionomycin; YFP ratio F(max-min)/F0 at 10 µM; 2,300 tested, under 10 active; AID 652233, 2013;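 active = yellow fluorescent protein signal ratio exceeding the buffer control mean by over 5 SD of those controls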;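 note: ratio is mean of duplicate wells from kinetic YFP trace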
# ClC-1 rat inh = ClC-1 chloride channel inhibition, selectivity assay for TMEM16A inhibitor project, cell-based, voltage-dependent ClC-1. shares compounds with ANO1 block. CHO ClC-1-YFP, iodide influx fluorescence quench; iodide control reads 0, buffer control 100. ratio percent, % at 10 µM. 2,300 tested, under 10 active;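 active = duplicate-mean ratio percent above the mean of iodide-only control wells, which defines zero, plus 5 of their SD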;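 note: higher percent means stronger block of ClC-1 iodide influx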
# * hit, by the source's call; i = inactive; x = no result shown.
SMILES,PKA-R1A activ,CHT allo act,TMEM16A act,CHT block,ANO1 block,PKA-R2B activ,TMEM16A reconf,TMEM16A Ca cntr,YFP-HEK293 quench,ClC-1 rat inh
O=C(COC(=O)c1ccccc1F)Nc1cccnc1Cl,-8,i,i,i,i,0,x,x,x,x
COc1cccc(NC(=O)C2CCN(Cc3cnn(-c4ccccc4)c3-n3cccc3)CC2)c1,-10,i,i,i,25*,0,i,i,-1.4,-9
Cc1cc(N2CCN(c3nc(-c4ccccc4)cs3)CC2)c2ccccc2n1,6,i,i,i,i,11,x,x,x,x
O=C(CSc1ccc(Cl)cc1)N1CCN(c2ccc(Cl)cc2[N+](=O)[O-])CC1,-10,i,i,i,100*,3,i,i,-1.1,-2
CCOc1ccccc1OCCC(=O)OCC(=O)Nc1c(C)nn(-c2ccccc2)c1C,-3,i,i,i,i,-2,x,x,x,x
COc1ccc(/C=N/N(C)C2=NS(=O)(=O)c3ccccc32)cc1,-9,i,i,i,i,-5,x,x,x,x
Brc1ccc2ncnc(NCc3ccccc3)c2c1,-6,i,i,i,i,-9,x,x,x,x
Cn1c(Cc2ccccc2)nnc1SCC(=O)NC1CCCC1,5,i,i,i,100*,-8,i,i,-1.1,-14
Cc1c(C(=O)Nc2ccc3c(c2)OCCO3)sc2nc(-c3ccccc3)cn12,11,i,i,i,25*,-3,16%*,i,-0.94,-12
N#Cc1ccc(OCC(=O)n2cc(C(=O)c3cc(Cl)cc(Cl)c3O)cn2)cc1,x,i,x,i,i,x,x,x,x,x
OCC[C@@H]1C[C@H](O)[C@@H](O)[C@]2(CCc3ccccc3O2)O1,1,i,i,i,25*,-3,i,i,-1.1,-3
CCN(CC)S(=O)(=O)c1ccc(OC(C)C)c(NC(=O)c2c3c(nc4ccccc24)CCN(Cc2ccccc2)C3)c1,-12,i,i,i,i,-3,x,x,x,x
Cc1ccc(C(=O)Nc2ccc(C)c(S(=O)(=O)Nc3ccccc3Cl)c2)s1,-10,i,i,i,100*,-2,i,i,-0.22,18
CCCCN(C(=O)Cc1ccc2c(c1)OCCO2)c1c(N)n(CC(C)C)c(=O)[nH]c1=O,-7,x,i,x,x,-4,x,x,x,x
Fc1ccc(-c2nnc(CN3CCN(c4ncc(C(F)(F)F)cc4Cl)CC3)o2)cc1,-8,i,i,i,100*,2,i,i,-1.1,-19
CC1Cc2cc(-c3csc(NC(=O)Cc4cccs4)n3)ccc2N1S(C)(=O)=O (configuration not stated),-4,i,i,i,25*,-6,22%*,i,-1.4,-4
C#CCN(C(=O)c1cc(COc2ccc(C)c(C)c2)on1)C1CCCCC1,-2,i,i,i,i,3,x,x,x,x
COc1ccc([N+](=O)[O-])cc1C(=O)NCCOc1ccc(Cl)cc1,-6,i,i,i,i,-2,x,x,x,x
COc1cccc(N2CCN(c3ncnc4c3cnn4-c3ccc(C)cc3C)CC2)c1,2,i,i,i,100*,4,32%*,i,-1.1,-6
Cc1nnc(SCC2=C(C(=O)O)N3C(=O)C(NC(=O)Cn4cnnn4)C3SC2)s1 (configuration not stated),-3,i,i,i,i,4,x,x,x,x
Cc1ccc(Sc2ncccc2COC(=O)Nc2ccccc2)cc1,-6,i,i,i,100*,-7,i,i,-1.1,0
C[C@H](CO)N1C[C@H](C)[C@@H](CN(C)CC2CCCCC2)Oc2c(NC(=O)CCC(F)(F)F)cccc2C1=O,2,x,i,x,x,-4,x,x,x,x
N#Cc1ccc(Cl)cc1NC(=O)CNCc1cccs1,-2,i,i,i,i,4,x,x,x,x
Cc1cc(C)c(S(=O)(=O)c2ccccc2C)c(SCC(C)C)n1,-1,i,i,i,100*,4,i,i,-1.3,-6
O=C(Nc1ccc(Cl)c(Cl)c1)Nc1ccccc1O,-6,i,i,i,100*,-10,22%*,i,-1.1,-20
SMILES,PKA-R1A activ,CHT allo act,TMEM16A act,CHT block,ANO1 block,PKA-R2B activ,TMEM16A reconf,TMEM16A Ca cntr,YFP-HEK293 quench,ClC-1 rat inh
CCN(CC)CCNC(=O)c1ccc(NC(=O)C2CC(=O)N(c3ccc4c(c3)OCCO4)C2)cc1 (configuration not stated),-3,i,i,i,i,-13,x,x,x,x
COc1ccc(NC(=O)c2ccc3nccnc3c2)cc1,-5,i,i,i,100*,2,i,i,-1.1,-5
CCc1ccc(-n2c(=S)sc3c(=O)n(-c4ccccc4C)c(SCC(=O)O)nc32)cc1,-12,i,i,i,i,-1,x,x,x,x
COc1ccccc1C(=O)COC(=O)c1ccc(Cl)nc1,-9,x,i,x,x,-7,x,x,x,x
CCOc1cc(S(=O)(=O)NCCCN2CCOCC2)ccc1F,4,i,i,i,i,7,x,x,x,x
CCCc1cc(C(N)=O)c(NC(C)=O)s1,2,i,i,i,100*,-7,i,i,-0.92,-14
Cc1ccc(NC(=O)CCN2C(=O)c3cccc([N+](=O)[O-])c3C2=O)c(Br)c1,-7,i,i,i,i,6,x,x,x,x
